This is a sample that favours compounds with a hit; in the whole collection about 3% have one here.
GRP78 ERSR act = qHTS for Inducers of the Endoplasmic Reticulum Stress Response (ERSR) in Human Glioma: qHTS; U87-MG GRP78 promoter luciferase reporter, 16 h; Potency, µM, for the others: top-dose activation, usual class: activators; hit rate 0.02% among 420,000; note: potency is the fitted concentration of half-maximal effect; series mostly up to about 76 µM; % of control where 0% means no effect; nearly all actives have a fitted effect of over 35% in size
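Stably transfected U87-MG glioma cells carrying a GRP78-based luciferase sensor; 16 h compound incubation. Luminescence end-point read 10 min after Bright-Glo addition at room temperature.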
Nrf2 ARE act = qHTS of Nrf2 Activators; AREc32 ARE-luciferase reporter (MCF7-derived line), luminescence, 24 h; Potency, µM (top dose mostly 46.1 µM), without a hit: at the top dose activation, hits mostly activators; hit rate 0.31% among 410,000; note: potency is the fitted concentration of half-maximal effect; % of control where 0% means no effect; nearly all actives have a fitted effect of over 65% in size
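ARE-driven firefly luciferase activity in AREc32 cells measured after a 24 hr compound exposure at 37 deg C, using Steady-Glo reagent and a 30 min room-temperature hold.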
DRD3 antagonist = qHTS of D3 Dopamine Receptor Antagonist: qHTS. D3R cells, DiscoveRx beta-arrestin luminescence, antagonist mode; active compounds read low. hit rate 2.5% among 360,000. max response, negative = inhibition, %. D(3) dopamine receptor (Homo sapiens), P35462. AID 652054, 2013; in the data active = max response below about -50%; inconclusive = no clear call, values can overlap the other calls; note: % is set by controls: 0 for no effect and ±100 for the full control effect
Target sequence (P35462 whole entry, looked up): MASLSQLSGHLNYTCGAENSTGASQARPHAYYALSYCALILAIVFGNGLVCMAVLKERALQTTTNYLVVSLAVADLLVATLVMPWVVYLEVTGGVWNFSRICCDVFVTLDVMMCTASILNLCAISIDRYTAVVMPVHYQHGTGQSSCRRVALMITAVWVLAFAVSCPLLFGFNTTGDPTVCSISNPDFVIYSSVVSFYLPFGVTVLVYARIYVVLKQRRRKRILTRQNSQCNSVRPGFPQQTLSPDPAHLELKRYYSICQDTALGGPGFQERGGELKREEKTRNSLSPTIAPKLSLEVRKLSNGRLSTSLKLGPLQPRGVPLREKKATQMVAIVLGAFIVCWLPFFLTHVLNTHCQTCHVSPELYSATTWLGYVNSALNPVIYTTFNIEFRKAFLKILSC
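Cells expressing the human receptor were seeded at 1500 cells/well, incubated overnight at 37 degrees C in 5% CO2, then exposed to library compounds with dopamine controls for 90 minutes at 37 degrees C before luminescent detection.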
DRD3 agonist = qHTS of D3 Dopamine Receptor Agonist: qHTS. D(3) dopamine receptor (Homo sapiens), P35462. D3R DiscoveRx beta-arrestin cells, luminescence, 90 min. max activation, %. hit rate 0.58% among 410,000. AID 652048, 2013; in the data active = max activation above about 30%; note: 0% is about no effect
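Agonist mode: compounds and dopamine controls were applied to plated cells for 90 min at 37 degrees C after an overnight attachment at 1500 cells/well. Luminescent read-out followed 30 - 60 minutes at room temperature with DiscoveRx detection reagent.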
An asterisk follows results filed as active; ? = inconclusive; / = not tested or not shown. Unless noted, calls come from the whole dose curve; as a rule, active = well fitted curve in the direction sought with a large enough effect; inconclusive = small, poorly fitted or top-dose-only effect, or another doubt; inactive = no such curve, though single readings can be large; an effect the other way counts as inactive or inconclusive.

SMILES	GRP78 ERSR act	Nrf2 ARE act	DRD3 antagonist	DRD3 agonist
CCC(C)C1OC2(C=CC1C)CC1CC(C/C=C(\C)C(OC3CC(OC)C(OC4CC(OC)C(NC(C)=O)C(C)O4)C(C)O3)C(C)/C=C/C=C3\COC4C(O)C(C)=CC(C(=O)O1)C34O)O2 (configuration not stated) (tested in a mixture with another compound)	-10.5%	/	/	/
CC[C@H](C)[C@H]1CNC(=S)N1CC1CCN(CCCC2CCCC2)CC1	-2.3%	4.1%	-77.8*	-43.5
CC(=O)c1ccccc1-c1ccc2c(c1)CC(CNC(=O)Cc1c[nH]c3ccccc13)O2 (configuration not stated)	-2.4%	/	/	/
CCN(CC)CCNC(=O)c1ccc(N2CCCCC2)c(NS(=O)(=O)c2ccc(C)cc2)c1	-7.6%	5.1%	-81.6*	-13.1
O=C(/C=C\c1cccs1)c1c(O)ccc2ccc(=O)oc12	4.4%	11.2µM*	-16.5	2.1
Cc1ccc(S(=O)(=O)NC(=O)c2ccc(Br)o2)cc1	-5.9%	-1.0%	8.3	53.5*
Cc1ccc(CN2CCC(c3cc(-c4ccc(Cl)cc4)n[nH]3)CC2)cc1	-6.2%	-3.0%	-91.3*	-7.8
COc1ccc(OC2C=CC(c3ccccc3)OC2CO)c(C(C)=O)c1 (configuration not stated)	-2.6%	/	/	/
Cc1ccc(S(=O)(=O)c2nc(-c3ccccc3Cl)oc2NCCCN2CCOCC2)cc1	-4.7%	0.4%	-53.3*	-10.7
O=C(O)C1=C(C2CCCCC2)C(=O)c2ccccc21	-5.9%	?	2.7	-1.5
CCOC(=O)CN1C(=O)NC2(CCCc3ccccc32)C1=O (configuration not stated)	-0.4%	-0.2%	-68.4*	-15.0
CSc1nc2nc(C(F)(F)F)cc(-c3ccccc3)n2n1	-0.8%	14.1µM*	9.9	-0.1
CC(C)(C)OC(=O)[C@H]1[C@H](c2ccc([N+](=O)[O-])cc2)C2(C(=O)c3ccccc3C2=O)C2c3ccccc3C=NN21 (some centres not stated)	4.0%	5.1%	-58.9*	-9.9
CCOC(=O)C1CCC(CN(Cc2c(Cl)cccc2Cl)S(=O)(=O)c2ccc(Cl)cc2)CC1 (configuration not stated)	0.9%	0.3%	/	-1.2
Oc1ccc(CCNc2ncnc3ccc(Cl)cc23)cc1	0.3%	0.2%	51.2	51.7*
COc1ccc(Sc2nc(-c3ccccn3)ncc2OC)cc1	-1.0%	-1.1%	2.8	-7.8
Cc1c(NC(=O)c2ccc(CN3CCc4ccccc4C3)cc2)c(=O)n(-c2ccccc2)n1C	-4.3%	0.2%	-79.0*	-0.8
COc1cc(=O)n2c(c1C(=O)NCc1ccc3c(c1)OCO3)CCN(C(=O)c1ccccc1F)CC2	-3.2%	/	/	/
COc1cc(=O)n2c(c1C(=O)N(C)Cc1ccsc1)CCN(Cc1c(C)nc3sccn13)CC2	-3.7%	/	/	/
C[C@H](CO)N1C[C@H](C)[C@@H](CN(C)S(=O)(=O)c2cn(C)cn2)Oc2c(NS(=O)(=O)c3ccccc3)cccc2C1=O	-4.7%	-0.8%	49.5	49.5*
Cc1nc(C)c(CC(=O)N2CCOc3ccc(CN4CCOCC4)cc3C2)s1	-4.9%	/	/	/
Oc1c(I)cc(Cl)c2cccnc12	-5.3%	-1.6%	-71.2*	-92.8
CCOc1ccccc1CN1CCN(Cc2cn(C)nc2-c2ccccc2)CC1CCO (configuration not stated)	-3.5%	-0.5%	-7.8	-9.3
Cc1ccc(C)c(S(=O)(=O)Nc2ccc(S(=O)(=O)Nc3onc(C)c3C)cc2)c1	-0.2%	0.2%	-51.6*	1.1
CCN(CCCNC(=O)c1nn(C)c2c1CS(=O)(=O)c1ccccc1-2)Cc1ccccc1	-5.1%	-0.1%	-55.9*	-21.9
SMILES	GRP78 ERSR act	Nrf2 ARE act	DRD3 antagonist	DRD3 agonist
COc1cccc(OCCNCc2ccccc2)c1	-2.9%	0.1%	-79.0*	-15.2
CCCOC(=O)C1=C(C)CS[C@@H]2[C@H](NC(=O)COc3ccccc3)C(=O)N12	-0.6%	/	/	/
COc1ccc(CN2CCc3nnc(CCc4ccccc4)n3CC2)c(OC)c1C	-1.4%	/	/	/
Cn1c(C(=O)NCCCN2CCc3ccccc3C2)cc2c(=O)n(C)c3ccccc3c21	-4.2%	10.7%	-70.2*	-15.8
CCn1c(CNC(=O)c2ccc(OC)cc2)nnc1SCC(=O)Nc1ccc(OC)cc1	-4.0%	-1.1%	/	-22.5
C[C@H](CO)N1C[C@H](C)[C@@H](CN(C)C(=O)NC2CCCCC2)Oc2ccc(NC(=O)Cn3cnnn3)cc2C1=O	-0.9%	-0.8%	12.3	-3.9
CCOC(=O)[C@H](Cc1ccc(O)cc1)NC(=O)c1ccccc1	0.6%	/	/	/
CC1Cc2cc(S(=O)(=O)NCc3ccc(F)cc3)ccc2N1C(=O)C1CCC1 (configuration not stated)	-3.4%	-0.3%	/	-11.9
CC(C)CNS(=O)(=O)c1ccc(CCC(=O)NCc2cccnc2)cc1	-4.1%	-0.3%	-15.0	-0.2
C=Cc1ccc(CC2(C)C(=O)Nc3c(Cl)cccc32)cc1 (configuration not stated)	-1.5%	2.7%	-66.8*	-4.1
COC(=O)NC(=S)Nc1ccc(Oc2ccc(Cl)cc2Cl)c(Cl)c1	13.5%	3.1%	-64.8*	-16.4
Cc1cccc(N2CCN(CC(O)COc3ccccc3)CC2)c1 (configuration not stated)	-0.6%	-0.7%	-70.6*	-10.3
Cc1ccc(C(NC(=O)C2CCN(Cc3ccc(Cl)c(Cl)c3)CC2)c2ccccn2)cc1 (configuration not stated)	-3.1%	0.2%	-0.9	-14.2
O=C(CC(Sc1ccccc1)c1cccs1)c1ccco1 (configuration not stated)	-0.9%	17.8µM*	-24.7	-8.7
COc1ccc(/C=N/Nc2ccc([N+](=O)[O-])cc2)cc1O	4.8%	10.0%	-52.6*	-9.9
Cc1noc(C)c1COc1ccc(C(=O)NCC2CCCO2)cc1 (configuration not stated)	0.3%	0.0%	-52.2*	-5.9
CCOC(=O)c1cc(S(=O)(=O)Nc2cc(F)ccc2C)[nH]n1	-1.4%	-0.1%	/	-10.6
C=C[C@H](CC(C)C)N(Cc1ccccc1)S(=O)(=O)N(Cc1ccccc1)[C@H](C=C)CC(C)C	-3.9%	/	/	/
CCCCc1ccc(NC(=O)COC(=O)c2ccccc2OCC(=O)Nc2ccc(Br)cc2)cc1	-2.5%	/	/	/
CC(c1nnnn1C(C)(C)C)N(Cc1cccnc1)Cc1ccccc1Cl (configuration not stated)	-3.1%	2.9%	5.9	0.5
OCCC1CN(Cc2ccc(F)cc2Cl)CCN1CCc1ccccc1 (configuration not stated)	-0.8%	-0.2%	-99.1*	-17.6
C[C@]1(Cn2ccnn2)[C@H](C(=O)O)N2C(=O)C[C@H]2S1(=O)=O	/	/	/	4.2
O=C(N/N=C1/C[C@@H](O)[C@@H](O)[C@@H]2[C@@H]3C(=O)N(C4CCCCC4)C(=O)[C@H]3CC[C@H]12)OCc1ccccc1	-2.5%	/	/	/
C#CCOCCOCCOCCNc1nc(N2CCN(C(=O)CCCCCCCCCCNC(=O)[C@H](CCCCN)n3cc(C[C@@H](C)CC)nn3)CC2)nc(N2CCN(C(=O)CCCCCCCCCCNC(=O)[C@H](CCCN=C(N)N)n3cc(C[C@@H](C)CC)nn3)CC2)n1	-11.9%	-3.8%	-76.3*	-13.0
CCCCCCC[n+]1ccc(/C=C/c2c(C)[nH]c3ccccc23)c2ccccc21	-11.8%	/	/	/
c1ccc(Cn2ncc3c(NCc4ccco4)ncnc32)cc1	-3.4%	3.98µM*	?	-5.6
